Entries with a potency or affinity are not part of this list. Active and inactive are the calls of the source.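 How the source made its calls: active means peak inhibition of the KCNQ2 potassium channel over 30% at some tested dose, with a fitted dose response curve; inactive means no inhibition at any dose, or no curve fitted.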
target: Potassium voltage-gated channel subfamily KQT member 2 (Rattus norvegicus) (UniProt O88943); test: KCNQ2 channel inhibition, SAR follow-up, selectivity assay for TASK1 inhibitor project, cell-based, FluxOR thallium flux, concentration-response (AID 652192); conditions: KCNQ2 cell line, FluxOR thallium flux fluorescence; series mostly up to 30 µM
Sequence (O88943 whole entry, looked up): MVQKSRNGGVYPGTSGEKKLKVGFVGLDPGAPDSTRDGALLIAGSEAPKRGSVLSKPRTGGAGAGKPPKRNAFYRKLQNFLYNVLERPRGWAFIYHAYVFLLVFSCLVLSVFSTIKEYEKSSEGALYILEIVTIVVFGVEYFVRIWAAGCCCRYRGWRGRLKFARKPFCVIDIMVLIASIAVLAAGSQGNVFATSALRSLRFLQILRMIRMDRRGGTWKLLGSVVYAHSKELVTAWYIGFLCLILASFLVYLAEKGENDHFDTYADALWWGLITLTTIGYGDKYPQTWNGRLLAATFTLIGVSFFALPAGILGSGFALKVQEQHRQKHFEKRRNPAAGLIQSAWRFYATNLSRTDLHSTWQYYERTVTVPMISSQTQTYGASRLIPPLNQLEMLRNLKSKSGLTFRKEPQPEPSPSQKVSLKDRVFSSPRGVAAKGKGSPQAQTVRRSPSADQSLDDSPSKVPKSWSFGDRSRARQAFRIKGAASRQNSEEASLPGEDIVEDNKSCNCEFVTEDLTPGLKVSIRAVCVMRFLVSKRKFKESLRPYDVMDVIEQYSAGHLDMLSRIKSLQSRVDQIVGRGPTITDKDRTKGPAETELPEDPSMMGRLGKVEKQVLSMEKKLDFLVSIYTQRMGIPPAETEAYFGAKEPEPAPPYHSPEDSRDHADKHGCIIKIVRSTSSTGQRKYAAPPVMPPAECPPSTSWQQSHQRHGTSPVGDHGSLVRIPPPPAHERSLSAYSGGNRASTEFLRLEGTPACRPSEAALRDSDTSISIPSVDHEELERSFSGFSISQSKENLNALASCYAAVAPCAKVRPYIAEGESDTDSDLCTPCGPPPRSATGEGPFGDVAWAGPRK

Row | SMILES | outcome
1 | CCOc1ccccc1NC(=O)c1cccc(NC(=O)c2ccccc2C(F)(F)F)c1 | inactive
2 | Cc1cccc(C(=O)Nc2cccc(NC(=O)c3ccncc3)c2)c1 | inactive
3 | O=C(Nc1cccc(NC(=O)c2cccc(C(F)(F)F)c2)c1)c1ccccc1 | inactive
4 | COc1ccccc1NC(=O)c1cccc(NC(=O)c2ccccc2)c1 | inactive
5 | COc1ccc(CC(=O)NCc2ccccc2-c2ccccc2C(=O)NCc2ccc(F)cc2F)cc1 | inactive
6 | Cc1cccc(C(=O)Nc2cccc(NC(=O)c3ccc(C(C)(C)C)cc3)c2)c1 | inactive
7 | Cc1cccc(S(=O)(=O)Nc2cccc(NC(=O)c3ccccc3)c2)c1 | inactive
8 | CCOc1ccccc1NC(=O)c1cccc(NC(=O)C2CC2)c1 | inactive
9 | COc1ccccc1C(=O)Nc1cc(NC(=O)c2cccc(C)c2)ccc1F | inactive
10 | CCOc1ccccc1NC(=O)c1cccc(NC(=O)c2ccccc2C)c1 | inactive
11 | CC(C)c1ccccc1C(=O)Nc1cccc(NC(=O)c2ccccc2OC(F)(F)F)c1 | inactive
12 | Cc1ccccc1C(=O)Nc1cccc(NC(=O)c2ccccc2)c1 | inactive
13 | COc1ccc(F)cc1C(=O)Nc1cccc(NC(=O)c2cccc(C)c2)c1 | inactive
14 | Cc1cccc(C(=O)Nc2cccc(NC(=O)C3CCCCC3)c2)c1 | inactive
15 | CCOc1ccccc1NC(=O)c1cccc(NC(=O)c2ccc(C)cc2)c1 | inactive
16 | Cc1cccc(C(=O)Nc2cccc(NC(=O)c3ccccc3C)c2)c1 | inactive

Row | SMILES | outcome
17 | CCOc1ccccc1NC(=O)c1cccc(NC(=O)c2cccc(C(F)(F)F)c2)c1 | inactive
18 | Cc1cccc(C(=O)Nc2cccc(NC(=O)c3ccccc3)c2)c1 | inactive
19 | CCOc1ccccc1NC(=O)c1cccc(NC(=O)C2CCOC2)c1 (configuration not stated) | inactive
20 | CCOc1ccccc1NC(=O)c1cccc(NC(=O)c2cccc(OC)c2)c1 | inactive
21 | COc1ccccc1NC(=O)c1cccc(NC(=O)C2CCCCC2)c1 | inactive
22 | CC(C)Oc1ccccc1C(=O)Nc1cccc(NC(=O)c2ccccc2OC(F)(F)F)c1 | inactive
23 | CCOc1ccccc1NC(=O)c1cccc(NC(=O)c2ccc(OC)cc2)c1 | inactive
24 | O=C(Nc1cccc(NC(=O)c2ccncc2)c1)c1ccccc1 | inactive
25 | O=C(Nc1cccc(NC(=O)c2ccccn2)c1)c1ccccc1 | inactive
26 | CCOc1ccccc1NC(=O)c1cccc(NC(=O)c2ccccc2)c1 | inactive
27 | CCOc1ccccc1C(=O)Nc1cccc(NC(=O)C2CCCC2)c1 | inactive
28 | Cc1ccc(C(=O)Nc2cccc(NC(=O)c3ccccc3)c2)cc1 | inactive
29 | Cc1cccc(C(=O)Nc2cccc(NC(=O)c3ccc(Cl)cc3)c2)c1 | inactive
30 | CCOc1ccccc1NC(=O)c1cccc(NC(=O)c2ccccc2OC(F)(F)F)c1 | inactive
31 | CCOc1ccccc1NC(=O)c1cccc(NC(=O)CC2CCCC2)c1 | inactive
32 | Cc1cccc(C(=O)Nc2cccc(NC(=O)c3ccccc3C(C)C)c2)c1 | inactive

Reference: PubChem BioAssay AID652192 (Johns Hopkins Ion Channel Center, 2013)
